# Source: PubChem BioAssay AID463212 (Sanford-Burnham Center for Chemical Genomics, 2010)
# Screen size: about 330,000 compounds; about 4,400 (1.3%) were called active. The entries come from a sample that favours actives as a whole. A number with no mark means an inactive call.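 The calls were made as follows: active = growth inhibition of the mutant yeast at or above 50%; inactive = the rest.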
# Test: growth inhibition of tim23-1 ts yeast – luminescence, uHTS, primary screen (AID 463212);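 also: temperature-sensitive mutant grown at 25 °C; plate controls were DMSO-treated mutant yeast for no effect and medium wells lacking yeast for full effect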
# Conditions: S. cerevisiae tim23-1 growth, BacTiter-Glo luminescence, 24 h; at 20 µM; hits give high values
row,Structure (SMILES),inhibition
1,Cc1cccc(-c2nc(Nc3ccc(O)cc3)c3ccccc3n2)c1,62.7% (active)
2,COc1cc(OC)c(NS(=O)(=O)c2cn(C)cn2)cc1Cl,-16.4%
3,Cc1ccc(C2CC(=O)NC(SCC(=O)OCc3ccccc3)=C2C#N)o1 (centres undefined),59.1% (active)
4,O=[N+]([O-])c1ccc2oc(-c3cccc(O)c3)nc2c1,29.8%
5,CCN(CC)S(=O)(=O)c1ccc(CNC(=O)CN2C(=O)NC3(CCc4ccccc43)C2=O)cc1 (centres undefined),9.27%
6,Cc1cc(=O)cc(C)[nH]1,9.7%
7,S=C(NNC(=S)NC1CC2C=CC1C2)NC1CC2C=CC1C2 (centres undefined),6.32%
8,COc1ccc(C(C[N+](=O)[O-])n2nc(C)cc2C)cc1 (centres undefined),84.7% (active)
9,COc1ccc(C(=O)Nc2ccccc2C(=O)N/N=C/c2ccc(O)c(OC)c2)cc1,96% (active)
10,CC(C)(C)OC(=O)CNC(=O)c1[nH]cnc1C(=O)N[C@@H](CCCCN)C(=O)OC(C)(C)C,-2.18%
11,CCc1nnc(NS(=O)(=O)c2ccc(NC(=S)NC(=O)c3cccs3)cc2)s1,18.7%
12,CCc1ccccc1NC1c2ccccc2C(=O)N1c1cccnc1 (centres undefined),-9.01%
13,C/C(=N\NC(=S)NCc1ccccc1)c1ccc(Cl)cc1,56% (active)
14,CN1C(=O)/C(=C\c2cc(Br)cs2)c2ccccc21,24.9%
15,O=C(c1ccc(S(=O)(=O)NCc2ccco2)cc1)N1CCN(c2ccccc2)CC1,19.3%
16,O=C(N/N=C/C=C/c1ccco1)c1cccs1,59.4% (active)
17,O=C(Oc1cccc(O)c1)C1CCCCC1,25.1%
18,O=c1ccc2c(-c3ccccc3S(=O)(=O)O)c3ccc(O)c(O)c3oc-2c1O,56% (active)
19,CN(C(=O)CC(NC(=O)c1ccccc1)(c1ccccc1)c1ccccc1)c1ccccc1,51.5% (active)
20,COc1ccc2c(c1)C(=C(C#N)C#N)C(=O)N2CCc1ccccc1,70.8% (active)
21,COc1ccc(NC(=O)/C(C#N)=C\c2cc(OC)c(OCc3ccc(C(=O)O)cc3)cc2Br)cc1,20.5%
22,CC(=O)O[C@H]1CC[C@@]2(C)[C@@H](CC[C@@H]3[C@@H]2CC[C@]2(C)[C@@H](C(C)(C)O)C[C@@H]32)C1,28.2%

row,Structure (SMILES),inhibition
1,CC(OC(=O)c1ccc2ccccc2n1)C(=O)c1ccccc1 (centres undefined),10.7%
2,O=C(Nc1cc(-c2ccccc2)nn1-c1ccccc1F)c1ccc([N+](=O)[O-])cc1,18.1%
3,Cc1nc2cc(S(=O)(=O)C(F)(F)F)ccc2s1,-1.26%
4,CCc1noc(C)c1C(=O)N1CCCC(N2CCN(c3ccc(F)cc3)CC2)C1 (centres undefined),-9.74%
5,O=C(COC(=O)Cc1ccc([N+](=O)[O-])cc1)NC1CCCCCC1,19.1%
6,Cc1cccc(N2CCN(C(=O)c3cc4c(=O)[nH]c5ccccc5c4n3C)CC2)c1C,13%
7,COc1ccc(S(=O)(=O)N2CCOCC2)cc1NC(=O)CSc1cc(C)ccc1C,7.5%
8,O=C(Nc1ccc(NC(=O)c2cccs2)cn1)c1ccco1,17.2%
9,CCn1c2ccccc2c2cc(NC(=S)N3CCOCC3)ccc21,51.8% (active)
10,CCCCC(CC)CNC(=O)CCCCn1c(=O)[nH]c2ccsc2c1=O (centres undefined),-5.06%
11,CCC1(CC)NC(=O)N(Cc2nc3ccccc3s2)C1=O,21.9%
12,O=C(Nc1nc(-c2ccco2)c(-c2ccco2)s1)c1ccco1,69.5% (active)
13,COCCCNc1nc2ccccc2nc1NS(=O)(=O)c1ccc(F)cc1,21.6%
14,CCc1ccc(OCC(=O)N(Cc2ccccc2)C2CCS(=O)(=O)C2)cc1 (centres undefined),9.11%
15,Cc1ccc(OCCCCN2CCCCC2)c(Br)c1,16.7%
16,Cc1ccc(C(=O)/C=C/c2c(C)nn(-c3ccccc3)c2Cl)cc1,36.5%
17,CC(C)(C)NC(=O)CSc1nnc(NC(=O)CCc2ccccc2)s1,8.92%
18,CCCOc1ccc(CN(CCO)CCO)cc1C(=O)OC,1.64%
19,CCCCOc1ccc(CON(C(C)=O)C(C)=O)cc1Cl,27%
20,COC(=O)[C@@]1(C)[C@H]2C(=O)N(Cc3ccccc3)C(=O)[C@H]2[C@H]2CN=C(SCC3CC3)N21,28.2%
21,N/C(Cc1ccc([N+](=O)[O-])cc1)=N\OC(=O)C1CCCCC1,58.8% (active)
22,COc1cccc(CNC(C)C(=O)Nc2ccc(S(=O)(=O)N3CCCC3)cc2)c1 (centres undefined),19.6%

row,Structure (SMILES),inhibition
1,CCOc1cc(/C=C2\SC(N3CCCCC3)=NC2=O)ccc1O,38.3%
2,CCOc1ccc(C(=O)Nc2cccc(SC)c2)cc1,10.1%
3,CCN(CC)c1ccc(NC(=O)C2CCC(CNc3c(N4CCCC4)c(=O)c3=O)CC2)c(C)c1 (centres undefined),2.65%
4,CCC(C)(C)n1nnnc1CN1CCN(c2nc3ccc(C)cc3cc2C#N)CC1,40.5%
5,Cc1[nH]c2ccccc2c1/C=C(/C#N)C(=O)NC(C)C,10.2%
6,CN(CC(=O)Nc1ccc(F)cc1)C(=O)c1ccc(-c2ccc(Cl)cc2)o1,36.9%
7,COC(=O)N/N=C/c1ccc(-c2ccc(Cl)c(Cl)c2)o1,54.7% (active)
8,COc1ccccc1-c1n[nH]c2c1[C@H](C)CC[C@H]2C(C)C,53% (active)
9,CC1CCN(C(=S)c2ccc(-c3ccc(Cl)cc3Cl)o2)CC1,17.6%
10,Cc1ccc(Cl)c(OCC(=O)N2CCc3ccccc3C2)c1,35.1%
11,COc1ccc(CC2c3cc(OC)c(OC)cc3CC[N+]2(C)CCC(=O)OCCCCCOC(=O)CC[N+]2(C)CCc3cc(OC)c(OC)cc3C2Cc2ccc(OC)c(OC)c2)cc1OC (centres undefined),3.67%
12,CC(=O)N1N=C(c2ccccc2)OC1c1cccnc1 (centres undefined),0.277%
13,Cc1ccccc1CSc1nnc(Cn2c(=O)sc3ccccc32)n1C,18.7%
14,CCC(CC)NC(=O)/C=C/c1cccc([N+](=O)[O-])c1,17.4%
15,CCOc1ccccc1C1NC(=O)NC(C)=C1C(=O)OCc1ccco1 (centres undefined),16%
16,O=C1NC[C@@H](Cc2ccc(O)cc2)N(CCc2cccc(F)c2)C1=O,11.4%
17,Cc1ccc(CNC(=O)Cn2cnc(S(=O)(=O)N3CCCCC3)c2)o1,-6.13%
18,Cc1ccc(C(=O)Nc2ccc(NC(=O)c3cccs3)cc2)c(C)c1,11.9%
19,Clc1ccc(Nc2ccc3ccccc3n2)cc1,84.8% (active)
20,Cc1cccc(NC(=O)Nc2cccc(Oc3c(F)c(F)c(F)c(F)c3F)c2)c1,17%
